Assay results: PubChem BioAssay (Tox21)
“And” between values parts separate entries of the source, which are not always exact repeats. Identical values can stand only once. A number with no mark means an inactive call. Records with an inconclusive call do not appear. A call without a number means that no potency is given here. The source made the active and inactive calls. Unless noted, the call rests on the fitted dose curve; in most records, active means well fitted curve in the direction sought with a large enough effect in the repeat runs; inconclusive means weak or mixed curves; inactive means no such curve, though single readings can be large; an effect the other way counts as inactive or inconclusive.

How the values were obtained:
[1] = target: Thyrotropin receptor (Homo sapiens) (UniProt P16473); assay: qHTS assay to identify small molecule antagonists of the thyroid stimulating hormone receptor (TSHR) signaling pathway (AID 1259385; calls by dose curve; further: nearly all actives have a fitted effect of over 20% in size)
Outline: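 Antagonist mode: compound-treated TSHR-expressing HEK293 cells were stimulated with 1.5 ng/mL TSH (final) in presence of Ro20-1724 for 30 min at RT. HTRF cAMP detection after 1 h; each compound tested at 15 concentrations, triplicate.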

[2] = qHTS assay to identify small molecule agonists of the estrogen receptor alpha (ER-alpha) signaling pathway in the presence of an antagonist - cell viability counter screen (AID 1259386);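 further: series mostly up to about 92 µM; cells exposed to compounds for 22 h at 37 °C before the viability read; nearly all actives have a fitted effect of over 30% in size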
Outline: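 Using estrogen-depleted VM7Luc4E2 cells, the 15-concentration compound series was applied together with 10.0nM ICI-182,780 and incubated 22hr at 37C/5% CO2. Cell viability was then scored by CellTiter-Fluor.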

[3] = target: Progesterone receptor (Homo sapiens) (UniProt P06401); assay: qHTS assay to identify small molecule agonists of the progesterone receptor (PR) signaling pathway (AID 1346784; calls by dose curve; further: nearly all actives have a fitted effect of over 30% in size)
Outline: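 PR-UAS-bla HEK 293T cells carrying a UAS-driven beta-lactamase reporter were seeded in medium with 2% charcoal-stripped FBS, preincubated 6 hr at 37C, then exposed to compounds in DMSO for 16 hr; agonism was read by LiveBLAzer B/G FRET fluorescence.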

[4] = target: Progesterone receptor (Homo sapiens) (UniProt P06401); assay: qHTS assay to identify small molecule antagonists of the progesterone receptor (PR) signaling pathway (AID 1346795; active means well fitted inhibition curve with a large enough effect in the signal ratio in the repeat runs, not every such curve was filed as active; the % refers to the signal ratio)
Outline: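 PR-UAS-bla HEK293T cells carrying a UAS-driven beta-lactamase reporter were plated in medium with 2% charcoal-stripped FBS and rested 6 hr at 37C. Compounds were added with 1 nM R5020 (final) for 16 hr, then FRET substrate loaded 2 hr at room temperature.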

[5] = qHTS assay to identify small molecule antagonists of the progesterone receptor (PR) signaling pathway - cell viability counter screen (AID 1346798); further: series mostly up to about 92 µM; nearly all actives have a fitted effect of over 50% in size
Outline: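 PR-UAS-bla HEK293T cells in medium with 2% charcoal-stripped FBS were treated with compounds plus R5020 for 16 hr at 37C. Cell viability was then read by CellTiter-Glo luminescence after 30 min at room temperature in the same wells.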

[6] = qHTS assay to identify small molecule agonists of the progesterone receptor (PR) signaling pathway - cell viability counter screen (AID 1346799; calls by dose curve; further: nearly all actives have a fitted effect of over 45% in size)
Outline: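 PR-UAS-bla HEK293T cells, 3,000 per well in medium with 2% charcoal-stripped FBS, were preincubated 6 hr at 37C, then exposed to compounds for 16 hr; viability was read as CellTiter-Glo luminescence after 30 min at room temperature.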

[7] = qHTS assay to identify small molecule antagonists of the TGF-beta/Smad signaling pathway - cell viability counter screen (AID 1346824); further: nearly all actives have a fitted effect of over 50% in size
Outline: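 Cytotoxicity counter-screen run in the same wells as the beta-lactamase Smad reporter read: CellTiter-Glo luminescence after 30 min at room temperature. HEK 293T SBE-bla cells had 5 hr compound exposure at 37 C with TGF-beta1 (0.25 ng/mL stock).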

[8] = qHTS assay to identify small molecule agonists of the TGF-beta/Smad signaling pathway - cell viability counter screen (AID 1346829); further: top concentration of the series differs between compounds; nearly all actives have a fitted effect of over 45% in size
Outline: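 CellTiter-Glo luminescence readout; SBE-bla HEK 293T cells, overnight plating, compound 5 hr at 37 C/5% CO2, then bla substrate 2 hr RT, then CellTiter-Glo 30 min RT.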

[9] = qHTS assay to identify small molecule agonists of the TGF-beta/Smad signaling pathway (AID 1346859; active means well fitted activation curve with a large enough effect in the signal ratio in the repeat runs, not every such curve was filed as active; the % refers to the signal ratio; further: series mostly up to about 77 µM)
Outline: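 HEK 293T cells stably carrying a beta-lactamase reporter driven by the Smad binding element were seeded overnight, exposed to DMSO-dissolved compounds for 5 hr at 37 C, 5% CO2, then loaded with FRET substrate for 2 hr at room temperature.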

[10] = target: Thyrotropin-releasing hormone receptor (Homo sapiens) (UniProt P34981); assay: qHTS assay to identify small molecule antagonists of the thyrotropin-releasing hormone receptor (TRHR) signaling pathway (AID 1346877; active means well fitted inhibition curve with a large enough effect in the repeat runs, not every such curve was filed as active; further: series mostly up to about 51 µM)
Outline: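 Calcium signal in dye-loaded TRHR/HEK293 cells; compounds added 5 min before TRH (1 nM final); fluorescence monitored 3 min at 1 s steps.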

[11] = target: Thyrotropin-releasing hormone receptor (Homo sapiens) (UniProt P34981); assay: qHTS assay to identify small molecule agonists of the thyrotropin-releasing hormone receptor (TRHR) signaling pathway (AID 1346891; calls by dose curve; further: series mostly up to about 58 µM)
Outline: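 TRHR-expressing HEK293 cells were plated 18 h at 37 °C/5% CO2, loaded with calcium dye 2 h at 37 °C, then given compound in DMSO; fluorescence was read kinetically for 3 min at 1 s intervals.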

[12] = Human pregnane X receptor (PXR) small molecule agonists, qHTS cell viability counter screen (AID 1346977); further: nearly all actives have a fitted effect of over 50% in size
Outline: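 PXR-Luc HepG2 cells in medium with 5% charcoal-stripped FBS were pre-incubated 5hr, then exposed to compounds for 24hr at 37C. Viability was read in the same wells by CellTiter-Fluor fluorescence, reagent added after 23hr with a 1hr incubation.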

[13] = Caspase-3/7 induction in HepG2 cells by small molecules, qHTS assay (AID 1346978); further: nearly all actives have a fitted effect of over 15% in size
Outline: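 Caspase-3/7 induction was measured by Caspase-Glo 3/7 luminescence (30 min, room temperature) after a 17 hr compound exposure of wild-type HepG2 cells seeded at 2,000 per well and pre-incubated 5 hr.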

[14] = Caspase-3/7 induction in CHO-K1 cells by small molecules, qHTS assay (AID 1346980); further: nearly all actives have a fitted effect of over 15% in size
Outline: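 Luminescent Caspase-Glo 3/7 read (30min, room temperature) quantified apoptosis induction. Cells were wild-type CHO-K1, treated with compound for 17hr at 37 C and 5% CO2.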

[15] = target: Nuclear receptor subfamily 1 group I member 2 (Homo sapiens) (UniProt O75469); assay: Human pregnane X receptor (PXR) small molecule agonists, qHTS assay (AID 1346982); further: nearly all actives have a fitted effect of over 35% in size; further: potency means the concentration at half of the fitted maximal effect
Outline: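 Tox21 qHTS; PXR-Luc HepG2; compounds pinned from DMSO; 24 hr, 37 C; ONE-Glo luciferase detection, 30 min room temperature.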

[16] = Caspase-3/7 induction in CHO-K1 cells by small molecules, qHTS cell viability counter screen (AID 1346979); further: nearly all actives have a fitted effect of over 35% in size
Outline: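 Wild-type CHO-K1 cells were seeded at 1,500 per well, rested 5hr at 37 C, then exposed to compounds in DMSO. After 16hr, CellTiter-Fluor reagent was added and fluorescence read 1hr later as the viability measure.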

[17] = Caspase-3/7 induction in HepG2 cells by small molecules, qHTS cell viability counter screen (AID 1346981); further: series mostly up to about 92 µM; nearly all actives have a fitted effect of over 30% in size
Outline: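 After a 5-hr attachment period at 37 C and 5% CO2, wild-type HepG2 cells received compounds in DMSO. Sixteen hours later CellTiter-Fluor was dispensed and the fluorescent signal quantified after a further hour.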

[18] = target: Nuclear receptor subfamily 1 group I member 2 (Rattus norvegicus) (UniProt Q9R1A7); assay: Rat pregnane X receptor (rPXR) activation by small molecules, qHTS assay (AID 1346983); conditions: rPXR luciferase reporter cells, One-Glo luminescence, 24 h; max activation: hits give high values; further: nearly all actives have a fitted effect of over 20% in size
Outline: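 Luminescent readout (One-Glo luciferase, 30 min room temperature) followed 24 hr compound treatment at 37 C of rPXR cells plated 2,000 per well and preincubated 5hr; qHTS format with compounds delivered in DMSO.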

[19] = target: Nuclear receptor subfamily 1 group I member 2 (Homo sapiens) (UniProt O75469); assay: CYP3A4 induction through human pregnane X receptor (PXR) by small molecules, qHTS assay (AID 1346984); further: nearly all actives have a fitted effect of over 40% in size
Outline: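 Cells (DPX-2; HepG2 with PXR element plus CYP3A4-promoter luciferase) settled 5hr, then were treated 24hr at 37C. A 3hr, 3uM-final Luciferin-IPA step preceded luminescence measurement with One-Glo.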

[20] = target: Nuclear receptor subfamily 1 group I member 2 (Homo sapiens) (UniProt O75469); assay: Human pregnane X receptor (PXR) activation by small molecules, qHTS assay (AID 1346985); further: nearly all actives have a fitted effect of over 40% in size
Outline: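 DPX-2 cells (HepG2 co-transfected with a PXR response element and a CYP3A4-promoter luciferase construct) were seeded at 2,000 per well, rested 5 hr at 37C, then exposed to DMSO-dissolved compounds for 24 hr. Activation was read as luciferase luminescence.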

Chain of Nuclear receptor subfamily 1 group I member 2 (Homo sapiens) (O75469 whole entry, looked up): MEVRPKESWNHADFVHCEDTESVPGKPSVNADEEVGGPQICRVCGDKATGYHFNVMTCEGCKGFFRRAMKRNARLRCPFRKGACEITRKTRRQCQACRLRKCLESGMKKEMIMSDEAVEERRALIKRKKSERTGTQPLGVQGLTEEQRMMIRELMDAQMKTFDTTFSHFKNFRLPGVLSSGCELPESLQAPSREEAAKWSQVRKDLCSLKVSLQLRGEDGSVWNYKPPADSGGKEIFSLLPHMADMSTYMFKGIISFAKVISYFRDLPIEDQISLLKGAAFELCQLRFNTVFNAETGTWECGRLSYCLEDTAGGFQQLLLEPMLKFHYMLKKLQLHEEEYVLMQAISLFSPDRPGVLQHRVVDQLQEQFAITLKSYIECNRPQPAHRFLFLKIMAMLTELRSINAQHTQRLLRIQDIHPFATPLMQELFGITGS
Chain of Nuclear receptor subfamily 1 group I member 2 (Rattus norvegicus) (Q9R1A7 whole entry, looked up): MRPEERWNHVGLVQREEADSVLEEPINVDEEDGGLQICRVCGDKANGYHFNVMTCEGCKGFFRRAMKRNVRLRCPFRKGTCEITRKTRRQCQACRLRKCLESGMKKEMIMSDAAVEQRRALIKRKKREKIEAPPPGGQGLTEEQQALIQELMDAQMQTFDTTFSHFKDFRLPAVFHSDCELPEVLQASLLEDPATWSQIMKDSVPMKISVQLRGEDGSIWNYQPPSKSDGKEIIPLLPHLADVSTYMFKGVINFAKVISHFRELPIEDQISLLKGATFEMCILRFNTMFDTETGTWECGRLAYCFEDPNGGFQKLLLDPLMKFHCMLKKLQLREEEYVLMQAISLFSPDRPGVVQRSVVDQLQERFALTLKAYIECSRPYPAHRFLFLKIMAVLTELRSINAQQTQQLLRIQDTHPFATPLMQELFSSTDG
Chain of Thyrotropin receptor (Homo sapiens) (P16473 whole entry, looked up): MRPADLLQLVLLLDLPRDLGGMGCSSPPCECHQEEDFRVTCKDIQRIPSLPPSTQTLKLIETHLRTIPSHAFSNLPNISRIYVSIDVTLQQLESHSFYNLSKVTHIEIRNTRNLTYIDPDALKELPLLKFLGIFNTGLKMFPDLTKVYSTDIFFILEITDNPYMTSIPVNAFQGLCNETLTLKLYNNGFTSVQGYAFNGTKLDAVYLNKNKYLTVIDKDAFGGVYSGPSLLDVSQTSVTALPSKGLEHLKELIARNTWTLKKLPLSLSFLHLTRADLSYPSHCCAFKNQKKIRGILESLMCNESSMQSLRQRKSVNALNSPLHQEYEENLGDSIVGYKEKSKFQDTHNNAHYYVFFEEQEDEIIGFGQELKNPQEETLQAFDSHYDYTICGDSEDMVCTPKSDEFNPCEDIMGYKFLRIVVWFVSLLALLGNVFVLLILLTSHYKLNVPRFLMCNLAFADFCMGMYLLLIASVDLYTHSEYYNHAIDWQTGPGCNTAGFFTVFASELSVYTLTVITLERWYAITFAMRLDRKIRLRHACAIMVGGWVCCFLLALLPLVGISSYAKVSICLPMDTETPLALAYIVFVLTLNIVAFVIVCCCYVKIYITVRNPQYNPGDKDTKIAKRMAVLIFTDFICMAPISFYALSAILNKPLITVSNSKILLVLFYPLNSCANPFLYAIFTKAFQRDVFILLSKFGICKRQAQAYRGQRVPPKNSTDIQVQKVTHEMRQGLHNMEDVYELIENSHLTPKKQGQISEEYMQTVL
Chain of Thyrotropin-releasing hormone receptor (Homo sapiens) (P34981 whole entry, looked up): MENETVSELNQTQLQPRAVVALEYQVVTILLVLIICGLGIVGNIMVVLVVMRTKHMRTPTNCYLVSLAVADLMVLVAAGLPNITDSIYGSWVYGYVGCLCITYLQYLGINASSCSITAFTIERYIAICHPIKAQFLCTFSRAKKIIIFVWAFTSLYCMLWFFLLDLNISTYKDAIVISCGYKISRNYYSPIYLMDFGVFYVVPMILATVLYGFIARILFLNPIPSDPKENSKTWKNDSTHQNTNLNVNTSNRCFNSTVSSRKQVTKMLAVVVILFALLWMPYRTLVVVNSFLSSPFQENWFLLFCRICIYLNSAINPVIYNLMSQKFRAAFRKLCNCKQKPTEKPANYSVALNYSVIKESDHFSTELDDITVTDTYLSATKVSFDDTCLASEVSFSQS
Chain of Progesterone receptor (Homo sapiens) (P06401 whole entry, looked up): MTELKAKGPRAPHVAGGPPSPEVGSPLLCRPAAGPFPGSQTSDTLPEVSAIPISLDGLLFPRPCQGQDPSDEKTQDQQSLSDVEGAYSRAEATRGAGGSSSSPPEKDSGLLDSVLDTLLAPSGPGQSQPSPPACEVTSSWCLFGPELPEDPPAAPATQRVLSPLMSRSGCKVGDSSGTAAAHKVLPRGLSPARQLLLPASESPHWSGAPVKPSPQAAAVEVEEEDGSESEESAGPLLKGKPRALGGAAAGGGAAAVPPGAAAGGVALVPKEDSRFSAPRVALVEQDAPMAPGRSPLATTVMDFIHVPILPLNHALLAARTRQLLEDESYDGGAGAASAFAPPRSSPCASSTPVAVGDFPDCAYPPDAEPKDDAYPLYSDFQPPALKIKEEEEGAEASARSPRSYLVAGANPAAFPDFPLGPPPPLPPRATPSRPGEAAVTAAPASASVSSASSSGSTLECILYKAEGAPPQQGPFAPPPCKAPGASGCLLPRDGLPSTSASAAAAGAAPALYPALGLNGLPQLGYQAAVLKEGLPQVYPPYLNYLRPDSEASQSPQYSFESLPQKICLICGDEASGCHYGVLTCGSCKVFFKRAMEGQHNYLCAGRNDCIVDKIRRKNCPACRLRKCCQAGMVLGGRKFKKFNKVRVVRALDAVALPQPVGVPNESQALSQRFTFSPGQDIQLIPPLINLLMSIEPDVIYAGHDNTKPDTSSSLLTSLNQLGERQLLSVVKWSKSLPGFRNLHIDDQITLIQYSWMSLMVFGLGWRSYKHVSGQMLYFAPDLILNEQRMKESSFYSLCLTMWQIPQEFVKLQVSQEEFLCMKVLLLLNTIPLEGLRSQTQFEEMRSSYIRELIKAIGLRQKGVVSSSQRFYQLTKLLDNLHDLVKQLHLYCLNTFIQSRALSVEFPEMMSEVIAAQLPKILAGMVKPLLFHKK

Row | SMILES | Potency [1] | Potency [2] | Potency [3] | Potency [4] | Potency [5] | Potency [6] | Potency [7] | Potency [8] | outcome [9] | Potency [10] | Potency [11] | Potency [12] | Potency [13] | Potency [14] | Potency [15] | Potency [16] | Potency [17] | max activation [18] | Potency [19] | Potency [20]
1 | C=CCC1([C@H](C)CCC)C(=O)NC(=O)NC1=O | inactive | inactive | inactive | inactive | inactive | inactive | inactive | inactive | inactive | inactive | inactive | inactive | inactive | inactive | inactive |  |  |  |  | 
2 | Cc1ccc2ccccc2c1 | inactive | inactive | inactive | inactive | inactive | inactive | inactive | inactive | inactive | inactive | inactive | inactive | inactive | inactive | inactive | inactive | inactive |  |  | 
3 | CC1Sc2c(C(=O)O)c(=O)c3cc(F)c(N4CCNCC4)cc3n21 (stereo not given) | inactive | inactive | inactive | inactive | inactive | inactive | inactive | inactive | inactive | inactive | inactive | inactive | inactive | inactive | inactive | inactive | inactive |  |  | 
4 | CN1C(=O)NC(=O)C(C)(C2=CCCCC2)C1=O (stereo not given) | inactive | inactive | inactive | inactive | inactive | inactive | inactive | inactive | inactive | inactive | inactive | inactive | inactive | inactive | inactive |  | inactive | -1.51% and -2.62% | inactive | inactive
5 | CC(=O)C(C)(C)C | inactive | inactive | inactive | inactive | inactive | inactive | inactive | inactive | inactive | inactive | inactive | inactive | inactive | inactive | inactive | inactive | inactive |  |  | 
6 | O=NN1CCCCCC1 | inactive | inactive | inactive | inactive | inactive | inactive | inactive | inactive | inactive | inactive | inactive | inactive | inactive | inactive | inactive | inactive | inactive |  |  | 
7 | CCCCCCC#N | inactive | inactive | inactive | inactive | inactive | inactive | inactive | inactive | inactive | inactive | inactive | inactive |  | inactive | inactive | inactive |  |  |  | 
8 | Brc1ccccc1 | inactive | inactive | inactive | inactive | inactive | inactive | inactive | inactive | inactive | inactive | inactive | inactive | inactive | inactive | inactive |  | inactive |  |  | 
9 | NCCCNCCCN | inactive | inactive | inactive | inactive | inactive | inactive | inactive | inactive | inactive | inactive | inactive | inactive |  | inactive |  | inactive |  |  |  | 
10 | ClC=C(Cl)Cl | inactive | inactive | inactive | inactive | inactive | inactive | inactive | inactive | inactive | inactive | inactive | inactive |  | inactive | inactive | inactive |  | -0.508% | inactive | inactive
11 | O=C(O)c1ccccc1C(=O)Nc1cccc2ccccc12 | inactive | inactive | inactive | inactive | inactive | inactive | inactive | inactive | inactive | inactive | inactive | inactive | inactive | inactive | 38.6 µM (active) | inactive | inactive |  |  | 
12 | Sc1ccccc1Cl | inactive | inactive | inactive | inactive | inactive | inactive | inactive | inactive | inactive | inactive | inactive | inactive | inactive | inactive | inactive |  | inactive |  |  | 
13 | O=C(NC(=O)c1c(F)cccc1F)Nc1ccc(OC(F)(F)C(F)OC(F)(F)F)c(Cl)c1 (stereo not given) | inactive | inactive | inactive | inactive | inactive | inactive | inactive | inactive | inactive | inactive | inactive | inactive | inactive | inactive | inactive | inactive | inactive |  |  | 
14 | CCCCCCCCCCOC(=O)c1ccccc1C(=O)OCCCCCCCCCC | inactive | inactive | inactive | inactive | inactive | inactive | inactive | inactive | inactive | inactive | inactive | inactive | inactive | inactive | inactive |  | inactive |  |  | 
15 | COC(=O)C(Cl)C(=O)OC | inactive | inactive | inactive | inactive | inactive | inactive | inactive | inactive | inactive | inactive | inactive | inactive | inactive | inactive | inactive | inactive | inactive |  |  | 
16 | c1ccoc1 | inactive | inactive | inactive | inactive | inactive | inactive | inactive | inactive | inactive | inactive | inactive | inactive | inactive | inactive | inactive | inactive | inactive |  |  | 
